Hits are enriched below; roughly 6% of the tested compounds scored in any of these assays.
Tau fibril ThT: blocks human tau fibril formation measured by thioflavin T | AID 1460 | recombinant tau K18 P301L, heparin-induced fibrillization, ThT fluorescence | Potency, µM (highest dose often 57.4 µM), without a hit: top-dose activity, negative = inhibition, usual class: inhibitors | P10636 | hit rate 2.1% among 270,000; further: nearly all actives have a fitted effect of over 55% in size
Target sequence (P10636 561-689 P618L limits assumed): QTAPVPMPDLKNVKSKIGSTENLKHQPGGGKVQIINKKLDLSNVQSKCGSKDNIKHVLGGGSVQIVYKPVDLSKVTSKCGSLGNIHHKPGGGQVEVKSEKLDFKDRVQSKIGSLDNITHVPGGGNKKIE
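Heparin-induced (20 uM) aggregation of recombinant human K18 P301L tau, 15 uM unlabeled with 0.24 uM labeled, pH 7 acetate buffer, 6 hr at 37 C with compound. Fibrils quantified by 30 uM ThT fluorescence after 1 hr ambient incubation.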
Tau fibril FP: tau fibrillization inhibition (FP); hit rate 0.39% among 280,000; K18 P301L tau heparin fibrillization, Alexa594 FP, 6 h; P10636; AID 1468; Potency, µM (titrated, usually from 57.7 µM), inactives show at the highest dose activity, negative = inhibition, most hits filed as inhibitors; further: nearly all actives have a fitted effect of over 55% in size
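Compound effects on tau fibrillization are measured by Alexa 594 fluorescence polarization (ex 555, em 632 nm). K18 P301L tau is used at 15 uM with 0.24 uM labeled tracer, and 20 uM heparin induces aggregation over 6 hr at 37 C.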
PLK1 PBD inh: blocks phosphopeptide binding to human PLK1 polo-box domain | P53350 | Plk1 PBD binding of FITC phosphopeptide, fluorescence polarization | Potency, µM, without a hit: max response, negative = inhibition, hits mostly inhibitors | hit rate 2.8% among 360,000 | AID 720504; further: series mostly up to about 57 µM; nearly all actives have a fitted effect of over 65% in size
Sfp inh: inhibitors of Bacillus subtilis Sfp phosphopantetheinyl transferase; Biochemical Sfp PPTase activity, qHTS; Potency, µM, for inactives: largest response in the series, negative = inhibition, most hits filed as inhibitors; AID 1490; hit rate 3.5% among 310,000;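 further: the enzyme is Sfp with the accession as filed and its product quenches rhodamine fluorescence; 0% = enzyme reaction without inhibitor and -100% = no enzyme wells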
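Fluorescence-quenching assay with 15 nM Sfp, 5 uM rhodamine-CoA and 12.5 uM BHQ-2-labelled ybbR peptide in pH 7.6 Hepes/MgCl2 buffer. Enzyme was pre-incubated with compound for 15 min at room temperature. Rate was taken from the 30-min fluorescence change (525/598 nm).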
Tau fluor counter: counter-screen for tau fibril formation inhibitors; tau K18 P301L Alexa594 fluorescence, heparin fibrillization; Potency, µM (doses to about 57.7 µM), inactives show at the highest dose activity change, negative = decrease; hit rate 0.93% among 280,000; AID 1463; further: nearly all actives have a fitted effect of over 55% in size
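Human tau K18 P301L (15 uM unlabeled, 0.24 uM Alexa 594-labeled) in 100 mM sodium acetate pH 7 with 20 uM heparin, 6 hr at 37 C. ThT 30 uM added, 1 hr ambient; Alexa 594 FP and total fluorescence read at 555/632 nm.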
VDR inhibitor: blocks the human vitamin D receptor; Potency, µM, inactives show max response, negative = inhibition, most hits filed as inhibitors; P11473; VDR-SRC2-3 peptide fluorescence polarization, 2 h; hit rate 0.93% among 400,000; AID 504847
Target sequence (P11473 whole entry, looked up): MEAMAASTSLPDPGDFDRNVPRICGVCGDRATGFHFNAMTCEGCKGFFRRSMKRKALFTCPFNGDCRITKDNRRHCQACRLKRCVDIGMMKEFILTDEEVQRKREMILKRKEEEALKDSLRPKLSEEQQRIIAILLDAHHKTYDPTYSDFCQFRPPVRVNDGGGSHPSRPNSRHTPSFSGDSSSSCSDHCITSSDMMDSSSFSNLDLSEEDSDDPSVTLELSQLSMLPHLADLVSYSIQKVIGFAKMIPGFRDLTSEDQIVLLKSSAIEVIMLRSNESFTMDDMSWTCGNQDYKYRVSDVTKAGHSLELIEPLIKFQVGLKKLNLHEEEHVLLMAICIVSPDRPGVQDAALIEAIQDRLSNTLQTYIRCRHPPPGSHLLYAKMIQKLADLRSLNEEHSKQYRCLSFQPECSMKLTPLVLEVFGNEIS
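Fluorescence polarization assay measuring small-molecule disruption of VDR binding to the coregulator peptide SRC2-3. Compounds were pin-transferred (23 nl) into the reagent mix and incubated 2 h at room temperature before reading.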
* hit, by the source's call; ! = a repeat was not active; [ ] = dose if it differs, or a comment. The call rests on the fitted dose curve; in most records, active means well fitted curve in the direction sought with a large enough effect; inconclusive means small, poorly fitted or top-dose-only effect, or another doubt; inactive means no such curve, though single readings can be large; an effect the other way counts as inactive or inconclusive. Unless noted, on the % scale 0 is the no-effect control and ±100 the full control effect; potency means the concentration at half of the fitted maximal effect.

How did COc1ccc(C2C(C#N)=C(N)Oc3c2sc2nc(C)cc(C)c32)cc1 (stereo not given) do in these assays?
Tau fibril ThT: 25µM*; Tau fibril FP: inconclusive; PLK1 PBD inh: -14%; Sfp inh: 9%; Tau fluor counter: inconclusive; VDR inhibitor: -6%

Results for COc1ccc2[nH]c(=O)c(CN(C(=O)c3cccc(Cl)c3)c3cccc(C)c3)cc2c1 ?
Tau fibril ThT: inconclusive; Tau fibril FP: -5%; Tau fluor counter: -8%; VDR inhibitor: 12%

How did O=C(c1cnc(N2CCCCC2)c2ccccc12)N1CCN(c2cccc(Cl)c2)CC1 do in these assays?
Tau fibril ThT: -12%; Tau fibril FP: -5%; Tau fluor counter: -14%; VDR inhibitor: 5%

Results for Cc1ccc(S(=O)(=O)N[C@H]2COC(=O)[C@@H](C)COC(=O)C/C=C\[C@H]2C)cc1 ?
Tau fibril ThT: -4%[11.5 µM]; Tau fibril FP: -1%[11.6 µM]; Sfp inh: 3%; Tau fluor counter: 0%[11.6 µM]

What do the screens show for `Cc1ccc(C)c(N2CCN(c3cc(C)nc4c(-c5ccc(Cl)cc5)c(C)nn34)CC2)c1`?
Tau fibril ThT: -8%; Tau fibril FP: -5%; Tau fluor counter: -15%; VDR inhibitor: 11%

How did Cc1cccc(N(CC(=O)NCC2CCCO2)C(=O)CNS(=O)(=O)c2ccc(Cl)cc2)c1 (stereo not given) do in these assays?
PLK1 PBD inh: -12%; Sfp inh: 1%; VDR inhibitor: -14%

What do the screens show for `Cc1cccc(C)c1NC(=O)c1oc2c(c1C)-c1nn(Cc3ccccc3)cc1CC2`?
Tau fibril ThT: 7%; Tau fibril FP: -14%; Tau fluor counter: -20%; VDR inhibitor: 6%

How did Cc1ccc(-c2nc(CS(=O)CC(=O)NC3CCCCC3)c(C)o2)cc1 (stereo not given) do in these assays?
PLK1 PBD inh: -16%; Sfp inh: 3%; VDR inhibitor: 0%

Results for Cc1nc2scc(C)n2c(=O)c1S(=O)(=O)NCCc1ccccc1 ?
Tau fibril ThT: -2%; Tau fibril FP: -10%; PLK1 PBD inh: 12µM*; Sfp inh: 21%; Tau fluor counter: -10%; VDR inhibitor: inconclusive

Results for CCOc1ccccc1C(=O)Nc1ccc2nc(N(CC)CC)cc(C)c2c1 ?
Tau fibril ThT: inconclusive; Tau fibril FP: -2%; Tau fluor counter: -22%; VDR inhibitor: -6%

Results for C/C(N)=C(/C#N)C(=O)CSc1ncnc2ccccc12 ?
Tau fibril ThT: inconclusive; Tau fibril FP: -4%; PLK1 PBD inh: 27µM*; Sfp inh: -6%; Tau fluor counter: -11%; VDR inhibitor: -1%

Results for COC(=O)c1ccc(CSc2n[nH]c(=S)s2)o1 ?
Tau fibril ThT: -7%; Tau fibril FP: 4%; PLK1 PBD inh: inconclusive; Sfp inh: -27%; Tau fluor counter: -2%; VDR inhibitor: -1%

How did COc1cc(/C=N/Nc2ccc(S(N)(=O)=O)cc2[N+](=O)[O-])cc(OC)c1O do in these assays?
Tau fibril ThT: 1.8µM*; Tau fibril FP: 8%; PLK1 PBD inh: 4%; Sfp inh: 6%; Tau fluor counter: inconclusive; VDR inhibitor: -18%

Results for Cc1nc(N=Nc2cc(S(=O)(=O)O)c3cc([N+](=O)[O-])cc(S(=O)(=O)O)c3c2)c(COP(=O)(O)O)c(C=O)c1O ?
Tau fibril ThT: 8.9µM*; Tau fibril FP: 20µM*; Sfp inh: 40µM*!; Tau fluor counter: 14µM*[quencher]; VDR inhibitor: 40µM*!

How did Cc1cccc(N2CCN(S(=O)(=O)c3nnc(NC(=O)c4ccc(Cl)cc4)s3)CC2)c1 do in these assays?
Tau fibril ThT: inconclusive; Tau fibril FP: 4%; Tau fluor counter: -29%; VDR inhibitor: 0%

How did C/C(=C\c1ccco1)C1C(C#N)=C(N)Oc2n[nH]c(-c3ccccc3)c21 (stereo not given) do in these assays?
Tau fibril ThT: inconclusive; Tau fibril FP: -11%; PLK1 PBD inh: -24%; Sfp inh: 79µM*; Tau fluor counter: inconclusive; VDR inhibitor: -10%

Results for O=[N+]([O-])c1ccccc1-c1ccc(C(=S)N2CCCCC2)o1 ?
Tau fibril ThT: inconclusive; Tau fibril FP: -12%; PLK1 PBD inh: -19%; Sfp inh: 25µM*; Tau fluor counter: inconclusive; VDR inhibitor: inconclusive

What do the screens show for `CC(C)(C)c1cc(/C=N/NC(=O)Cc2nc3ccccc3[nH]2)cc(C(C)(C)C)c1O`?
Tau fibril ThT: inconclusive; Tau fibril FP: -6%; PLK1 PBD inh: -8%; Sfp inh: 15%; Tau fluor counter: -26%; VDR inhibitor: -10%

How did COc1ccccc1NC(=O)c1cc2ccccc2o/c1=N\O do in these assays?
Tau fibril ThT: inconclusive; Tau fibril FP: 6%; PLK1 PBD inh: inconclusive; Sfp inh: 50µM*; Tau fluor counter: -11%; VDR inhibitor: -10%

How did Cn1cc([N+](=O)[O-])c(C(=O)Nc2nc(-c3ccc(Cl)cc3)cs2)n1 do in these assays?
Tau fibril ThT: inconclusive; Tau fibril FP: 7%; PLK1 PBD inh: -5%; Sfp inh: -5%; Tau fluor counter: 13µM*[quencher]; VDR inhibitor: 2%

How did CCOc1ccc(NC(=O)c2c(C)oc3nc(C)nc(N4CCOCC4)c23)cc1 do in these assays?
Tau fibril ThT: -2%; Tau fibril FP: -1%; Tau fluor counter: 2%; VDR inhibitor: 15%

How did Cc1noc(C)c1-c1ccc2ncnc(NCc3cc(F)cc(F)c3)c2c1 do in these assays?
Sfp inh: 8%

How did N#CC1=C(N)SC(N)=C(C#N)C1C1CC=CCC1 (stereo not given) do in these assays?
Tau fibril ThT: -3%; Tau fibril FP: 2%; PLK1 PBD inh: -19%; Sfp inh: 20µM*; Tau fluor counter: -5%; VDR inhibitor: 8%

How did Cc1oc(-c2ccc3c(c2)OCCO3)cc1C(=O)NC(Cc1ccccc1)C(=O)O (stereo not given) do in these assays?
Tau fibril ThT: inconclusive; Tau fibril FP: -7%; PLK1 PBD inh: inconclusive; Sfp inh: 22µM*; Tau fluor counter: -13%; VDR inhibitor: inconclusive

What do the screens show for `COc1ccc(-c2cc(-c3ccco3)[nH]c(=O)c2C#N)cc1OC`?
Tau fibril ThT: inconclusive; Tau fibril FP: -14%; PLK1 PBD inh: inconclusive; Sfp inh: 22µM*; Tau fluor counter: inconclusive; VDR inhibitor: -13%

How did O=C(N=C1SC2CS(=O)(=O)CC2N1c1ccccc1)C1CC1 (stereo not given) do in these assays?
PLK1 PBD inh: 4%; Sfp inh: 16%; VDR inhibitor: -16%

How did O=c1cc(-c2ccccc2)oc2cc(O)c(O)c(O)c12 do in these assays?
Tau fibril ThT: 25µM*; Tau fibril FP: 28µM*; PLK1 PBD inh: -26%; Sfp inh: 28µM*!; Tau fluor counter: inconclusive; VDR inhibitor: -14%

How did CC(=O)CC1OC(=O)C(Br)=C1NCc1ccccc1 (stereo not given) do in these assays?
Tau fibril ThT: 8.9µM*; Tau fibril FP: inconclusive; PLK1 PBD inh: 27µM*; Sfp inh: -10%; Tau fluor counter: -19%; VDR inhibitor: inconclusive
